# Measured values: PubChem BioAssay (NCATS)
# Results filed as inconclusive are left out. A call without a number means that no potency is given here. Values without a mark were called inactive. The source made the active and inactive calls. The call rests on the fitted dose curve; in most records, active means well fitted curve in the direction sought with a large enough effect; inconclusive means small, poorly fitted or top-dose-only effect, or another doubt; inactive means no such curve, though single readings can be large; an effect the other way counts as inactive or inconclusive.
# Assays:
# [1] = qHTS for Inhibitors of Plasmodium falciparum (DD2) proliferation (AID 504314)
# Method in brief: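 Fluorescence read-out (ex 485/em 535 nm) of SYBR Green-stained parasite DNA quantifies intraerythrocytic growth. Cultures at 0.3% parasitemia and 2.5% hematocrit were treated for 72 h; data normalized to DMSO and 0.29 uM artemisinin wells.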
# [2] = qHTS for Inhibitors of Plasmodium falciparum (7G8) proliferation (AID 504316); further: nearly all actives have a fitted effect of over 65% in size
# Method in brief: (§1)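 Erythrocytes infected with P. falciparum line (0.3% parasitemia, 2.5% hematocrit final) incubated with compounds 72 h at 37 °C, 5% CO2; SYBR Green lysis buffer added, fluorescence read next day. Normalized to 0.29 uM artemisinin and DMSO.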
# [3] = qHTS for Inhibitors of Plasmodium falciparum (HB3) proliferation (AID 504318); further: nearly all actives have a fitted effect of over 60% in size
# Method in brief: as §1
# [4] = qHTS for Inhibitors of Plasmodium falciparum (CP250) proliferation (AID 504320)
# Method in brief: as §1
# [5] = qHTS for Inhibitors of Plasmodium falciparum (GB4) proliferation (AID 504315); further: nearly all actives have a fitted effect of over 50% in size
# Method in brief: as §1
# Potency means the concentration at half of the fitted maximal effect.
SMILES,Potency [1],Potency [2],Potency [3],Potency [4],Potency [5]
CCCCC1=CC2=CC(=O)C(C)(OC(=O)CC)C(=O)C2=CN1CCc1ccccn1 (stereo unspecified),inactive,inactive,inactive,inactive,
CCN1C(=O)N[C@@H](c2cccs2)C(C(=O)OC)=C1C,inactive,inactive,inactive,inactive,
COC(=O)C1=C(C(=O)OC)[C@@H]2N(Cc3ccccc3)c3ccccc3[C@@]23C[C@@H](C(=O)OC)N(C(=O)CC(C)C)C3=N1,inactive,,,inactive,
C=CCNC(=O)N1C2=NC(C(=O)OC)=C(C(=O)OC)[C@@H]3N(Cc4ccccc4)c4ccccc4[C@]23C[C@H]1C(=O)OC,,1510 nM (active),3160 nM (active),,1900 nM (active)
CCCCS(=O)(=O)N1CCc2nc(-c3ccc(OC)cc3C)c3c(c2C1)CO[C@@H](c1ccccc1)C3,inactive,,,inactive,
C/C=C/C1=Cc2ccccc2C(CC(=O)OC)N1C(=O)OC (stereo unspecified),inactive,,,inactive,
COC(=O)C1=C(C(=O)OC)[C@@H]2N(Cc3ccccc3)c3ccccc3[C@@]23C[C@@H](C(=O)OC)N(S(=O)(=O)c2ccc(Br)cc2)C3=N1,,1510 nM (active),1690 nM (active),1690 nM (active),1350 nM (active)
COC(=O)C1=C(C)N(Cc2ccccc2)C(=NCCc2cccnc2)NC1c1ccc(Br)cc1 (stereo unspecified),1500 nM (active),,,1900 nM (active),
C[C@H]1CC[C@H]2C(=O)N(Cc3ccccc3)C[C@H](O)CN2[C@H]1c1cccc(Br)c1,inactive,,,inactive,
COC(=O)N1C2=C(c3ccccc3[C@@H]1CC(=O)Nc1ccc(Br)cc1)[C@@H]1C(=O)N(c3ccccc3)C(=O)[C@@H]1[C@H](C)C2,inactive,,,inactive,
C=CCN1c2ccccc2[C@]23C[C@@H](C(=O)OC)N(C(=O)c4ccc(Br)cc4)C2=NC(C(=O)OC)=C(C(=O)OC)[C@H]13,inactive,,,inactive,
CCCCc1nc2c(c3c1C[C@H](C)OC3)CN(C(=O)NCCc1c[nH]c3ccccc13)CC2,,inactive,inactive,inactive,inactive
COC(=O)C1=C(C(=O)OC)[C@@H]2N(Cc3ccccc3)c3ccccc3[C@@]23C[C@@H](C(=O)OC)N(S(=O)(=O)c2ccc4c(c2)OCCN4C)C3=N1,,1900 nM (active),1200 nM (active),1510 nM (active),1510 nM (active)
COC(=O)C1=C(C(=O)OC)[C@@H]2N(C)c3ccc(OC)cc3[C@@]23C[C@@H](C(=O)OC)N(S(=O)(=O)c2ccc(C(F)(F)F)cc2)C3=N1,inactive,,,inactive,
COC(=O)N1C2CC(=O)O[C@@H]3c4cc5c(cc4[C@]1(C)[C@@]3(Br)c1ccccc12)OCO5,,1690 nM (active),1900 nM (active),1200 nM (active),1510 nM (active)
CC#CCN1c2ccccc2[C@]23CCC(=O)N(CCCOC(C)C)C2=NC(C(=O)OC)=C(C(=O)OC)[C@H]13,inactive,,,inactive,
C=CCN1C=C2C(=O)C(C)(OC(=O)c3cccs3)C(=O)C=C2C=C1CCCC(=O)OC (stereo unspecified),,inactive,inactive,inactive,inactive

SMILES,Potency [1],Potency [2],Potency [3],Potency [4],Potency [5]
C#CCCOC(=O)N1C2=NC(C(=O)OC)=C(C(=O)OC)[C@@H]3N(Cc4ccccc4)c4ccccc4[C@]23C[C@H]1C(=O)OC,inactive,,,inactive,
CC#CCN1c2ccccc2[C@]23C[C@@H](C(=O)OC)N(S(=O)(=O)c4ccc(C#N)cc4)C2=NC(C(=O)OC)=C(C(=O)OC)[C@H]13,inactive,,,inactive,
COC(=O)C1=C(C(=O)OC)[C@@H]2N(Cc3ccccc3)c3ccccc3[C@@]23C[C@@H](C(=O)OC)N(S(=O)(=O)c2cccs2)C3=N1,inactive,,,inactive,
COC(=O)C1=C(C(=O)OC)[C@@H]2N(Cc3ccccc3)c3ccccc3[C@@]23C[C@@H](C(=O)OC)N(S(=O)(=O)c2ccc(C#N)cc2)C3=N1,,1900 nM (active),1690 nM (active),,2130 nM (active)
COC(=O)C1=C(C(=O)OC)[C@@H]2N(Cc3ccccc3)c3ccccc3[C@@]23C[C@@H](C(=O)OC)N(C(=O)c2ccc(Br)cc2)C3=N1,inactive,,,inactive,
COc1ccc(O[C@H]2C=C[C@@H](c3ccccc3)O[C@H]2COC(=O)CCC(C)=NO[C@H](C)c2cn([C@H](CO)Cc3ccccc3)nn2)cc1,,1510 nM (active),,,inactive
COC(=O)CCC(=O)OC1(C)C(=O)C=C2C=C(C3CC3)N(c3ccc(OC)cc3)C=C2C1=O (stereo unspecified),inactive,,,inactive,
CCCCCCCC1=Cc2ccccc2C(C(C(C)=O)C(=O)OC)N1C(=O)OC (stereo unspecified),inactive,,,inactive,
C=CC1=C2C=C(C3CC3)N(C3CC3)C=C2C(=O)C(C)(OC(=O)c2ccco2)C1=O (stereo unspecified),,inactive,inactive,inactive,inactive
COC(=O)C1=C(C(=O)OC)[C@@H]2Nc3ccccc3[C@@]23C[C@@H](C(=O)OC)N(S(=O)(=O)c2ccc(C(F)(F)F)cc2)C3=N1,inactive,,,inactive,
CCOC(=O)CN1C(=O)N(CC)C(C)=C(C(=O)OC)[C@@H]1c1ccccc1,,inactive,inactive,,inactive
COC(=O)C1=C(C(=O)OC)[C@@H]2N(Cc3ccccc3)c3ccccc3[C@@]23C[C@@H](C(=O)OC)N(S(=O)(=O)c2ccc(C(F)(F)F)cc2)C3=N1,,478 nM (active),478 nM (active),536 nM (active),536 nM (active)
C[C@H]1Cc2c(COc3ccccc3)nc3c(c2CO1)CN(S(=O)(=O)c1ccc(C#N)cc1)CC3,inactive,,,inactive,
CCCCCCCc1cc2ccccc2c2c(C(=O)OC)c(-c3ccccc3)c(C(=O)OC)n12,,inactive,inactive,inactive,inactive
COC(=O)C1=C(C(=O)OC)[C@@H]2N(C)c3ccc(OC)cc3[C@@]23C[C@@H](C(=O)OC)N(C(=O)CC(C)C)C3=N1,inactive,,,inactive,
CCOC(=O)CN1C(=O)N[C@@H](c2cccc(C(F)(F)F)c2)C(C(=O)OC)=C1C,,inactive,inactive,inactive,inactive
